Most compounds without a hit are left out; they make up all but 14% or so of the library.
HCV inhibitor – inhibitors of hepatitis C virus infection | Huh7.5.1 HCVcc-Cre infection, luciferase reporter, 44 h | Potency, µM (series often up to 41.8 µM), for the others: at the top dose activity change, negative = inhibition, hits mostly inhibitors | AID 651820 | 3.4% of 340,000 active; note: potency is the fitted concentration of half-maximal effect
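Compounds are dispensed onto cells plated 4 h earlier at 1,000 per well, with HCVcc-Cre virus (about 0.5 moi) added next. Following 44 h of culture, luminescent signal is measured for 15 sec after 15 min with substrate at room temperature.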
Pf growth 96h – P. falciparum growth inhibition at 96 hours; 6.9% of 320,000 active; P. falciparum luciferase reporter growth, 96 h; AID 504834; Potency, µM (series often up to 28.7 µM), inactives show at the highest dose activity change, negative = inhibition, actives largely listed as inhibitors; note: potency is the fitted concentration of half-maximal effect
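Readout is luminescence from an integrated firefly luciferase in P. falciparum. Red cells, 2% hematocrit and 0.05% parasitemia final, were cultured with compound through two parasite generations (96 hours) at 37 C, 5% CO2.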
HCMV antiviral – human cytomegalovirus inhibition; HFF cells, HCMV-luciferase reporter, 72 h; stronger effect = lower value; activity change, negative = inhibition, % at 57.5 µM; 4.5% of 410,000 active; AID 1259415; in the data active = activity change below about -60%; inconclusive = no clear call, values can overlap the other calls; inactive = above about -39%
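Steps: HFFs plated, 16 h 37C; compounds added; HCMV-luciferase added to MOI 1 PFU/cell; 72 h 37C; OneGlo reagent, 5 min room temperature; luminescence read, normalized to controls.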
Lassa entry inh – inhibitors of Lassa virus binding or cell entry; Potency, µM (top dose mostly 37.9 µM), inactives show at the top dose activity change, negative = inhibition, most hits filed as inhibitors; Lassa virus pseudotype entry inhibition, cell reporter; 1.2% of 300,000 active; calls by dose curve; tested in HEK293 cells; note: potency is the fitted concentration of half-maximal effect; nearly all actives have a fitted effect of over 50% in size
MARV entry inh – inhibitors of Marburg virus binding or cell entry. Marburg virus pseudotyped entry inhibition, cell reporter. Potency, µM (series often up to 37.8 µM), inactives show top-dose activity change, negative = inhibition, actives largely listed as inhibitors. 1.8% of 300,000 active. AID 540276; calls by dose curve; tested in HEK293 cells; note: potency is the fitted concentration of half-maximal effect
Pf growth 48h – inhibits P. falciparum growth in the first generation, 48 h; P. falciparum luciferase growth in erythrocytes, 48 h; Potency, µM (series often up to 28.7 µM), for the others: top-dose activity change, negative = inhibition, actives largely listed as inhibitors; 5.9% of 310,000 active; note: potency is the fitted concentration of half-maximal effect
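Growth was read as firefly luciferase luminescence after a 48 h, 37 C, 5% CO2 exposure of compounds to reporter-bearing P. falciparum cultures (0.1% parasitemia, 2% hematocrit final) in Albumax-supplemented RPMI 1640.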
* hit, by the source's call; ? = inconclusive; · = no result shown; [ ] = dose if it differs, or a comment. Unless noted, calls come from the whole dose curve; as a rule, active = well fitted inhibition curve with a large enough effect; inconclusive = small, poorly fitted or top-dose-only effect, or another doubt; inactive = no such curve, though single readings can be large or run the other way. % is set by controls: 0 for no effect and ±100 for the full control effect.

SMILES	HCV inhibitor	Pf growth 96h	HCMV antiviral	Lassa entry inh	MARV entry inh	Pf growth 48h
CCC(C(=O)Nc1ccccc1C(=O)OC)n1c(C)c2cnn(-c3ccccc3)c(=O)c2c1C (stereo not drawn)	·	·	-3	-27%[46.1 µM]	?	·
COc1ccccc1NC(=S)N(CCCN1CCOCC1)Cc1cn(C)c2ccccc12	?	43%	-94*	-10%	?	?
Cc1ccc(Cn2c(CN3CCC(C(=O)NCC(C)c4ccccc4)CC3)cc3ccccc32)cc1 (stereo not drawn)	·	·	-20	-24%[46.1 µM]	·	·
N#Cc1ccc(Oc2cccc3cccnc23)c([N+](=O)[O-])c1	-2%	5%	?	?	-13%[46.1 µM]	12%
Cc1ccc(S(=O)(=O)N2CCC(C(=O)Nc3ccccc3N3CCCCC3)CC2)cc1	?	13%	-18	?	?	7.4µM*
O=C1NC(=O)C(CCc2ccncc2)(CCc2ccncc2)C(=O)N1CCc1ccc(F)cc1	6%	?	0	?	-6%	-45%
CC(C)(C)c1ccc(S(=O)(=O)/C=C/C#N)cc1	·	·	·	3.7µM*	2.5µM*	·
Fc1ccc(Nc2nnc(C(F)(F)F)s2)cc1Cl	?	?	-98*	?	?	?
Cc1nc(NCc2ccccn2)c2ccccc2n1	10µM*	36%	-84*	-43%	?	13%
O=C(OCC(=O)c1c[nH]c2ccccc12)c1ccc(F)c(S(=O)(=O)N2CCOCC2)c1	·	·	38	·	·	·
Cc1ccc(NC(=O)CSC2=NN3CCCC(=O)N=C3S2)cc1Cl	?	?	?	0%[46.1 µM]	-1%[46.1 µM]	?
c1nnc(NC2=NCCC2)s1	4%	-9%	-17	-25%	3%	·
CN1C(=O)Cc2cc(S(=O)(=O)CCC(=O)Nc3ccccc3)ccc21	·	·	8	11%[46.1 µM]	·	·
O=C1c2ccccc2C(Nc2ccccc2)N1c1ccc(Cl)cn1 (stereo not drawn)	-21%	?	17	·	·	·
CC(=O)c1ccc(S(=O)(=O)N2CCN(C(=O)C(=O)c3cccc(C(F)(F)F)c3)CC2)cc1	·	·	-16	·	·	·
CC1CCc2c(sc3nnn(Cc4ccccc4)c(=O)c23)C1 (stereo not drawn)	·	·	0	-5%[46.1 µM]	1%[46.1 µM]	·
Cc1ccc2oc(-c3cccc(NC(=O)/C=C/c4cccc([N+](=O)[O-])c4)c3C)nc2c1	0%[0.335 µM]	2.3µM*	86	-1%	4%	?
O=C(CSc1nc2[nH]ncc2c(=O)n1-c1ccccc1Br)NCc1ccco1	14%	67%	8	3%	1%	12µM*
CCOC(=O)c1cnc(-n2nc(C)cc2C)nc1N(CC)CC	-28%	·	-20	-3%	-26%	12µM*
CC12CC3CC(C)(C1)CC(C(=O)NCc1cccnc1)(C3)C2	15%	3.7µM*	4	4%	-2%	52%
COCCn1c(SCc2ccccc2F)nc2c([nH]c3ccccc32)c1=O	·	·	18	?	·	·
O=C(Nc1ccccc1)Nc1cccc(C(F)(F)F)c1	?	63%	-34	-15%	-6%[46.1 µM]	?
O=C(NCc1ccccc1)/C(=C/c1ccc(OC(F)F)cc1)c1ccccc1	22µM*	?	?	-9%	0%	16%
CC(=O)Nc1ccc(NC(=O)c2ccc(S(=O)(=O)N(C)c3ccccc3)cc2)cc1	?	?	?	·	·	13µM*
COc1ccc(Nc2nnc(-c3ccccc3)c3ccccc23)cc1C(=O)N1CCCCC1	-2%	1.2µM*	-10	-13%[46.1 µM]	?	9.3µM*
SMILES	HCV inhibitor	Pf growth 96h	HCMV antiviral	Lassa entry inh	MARV entry inh	Pf growth 48h
COC(=O)c1ccc(Oc2nc(Nc3ccccc3)nc(N(C)C)n2)cc1	11µM*	-6%[5.75 µM]	-15	-3%	-19%	?
COc1nc(-c2ccccc2)cc(-c2ccc(OC)c(OC)c2)n1	1.8µM*	28%	46	-19%	?	-17%
COC(=O)c1cc(NS(=O)(=O)c2ccc3c(c2)OCCO3)ccc1Cl	·	·	-6	1%[46.1 µM]	11%[46.1 µM]	·
CCN(CC)S(=O)(=O)c1ccc2c(c1)N(CC(=O)N1CCN(c3cccc(C)c3)C(C)C1)C(=O)CO2 (stereo not drawn)	·	·	-9	-2%[46.1 µM]	·	·
CCCc1c(C)nc2c(OC)cccc2c1SCC(=O)O	?	2%	58	3%	3%	?
CC1Cc2ccccc2N1C(=O)c1ccnc(C(C)(C)C)c1 (stereo not drawn)	?	30%	20	11%	-4%	12µM*
CCOC(=O)N1CCN(S(=O)(=O)c2ccc(Br)s2)CC1	11%	-72%	26	0%	0%	-10%
CN(CC(=O)Nc1ccc(Cl)c(C(F)(F)F)c1)C(=O)C1CC(=O)N(Cc2ccco2)C1 (stereo not drawn)	0%	?	-90*	-1%	16%[46.1 µM]	?
CSc1ncc(C(=O)Nc2ccc(Cl)cc2)c(C)n1	-29%	31%	-7	4%[46.1 µM]	4%[46.1 µM]	8%
CCOc1ccccc1CNC(=O)c1ccc2nc(Cc3ccc(OC)cc3)oc2c1	·	·	-32	-20%[46.1 µM]	·	·
CCc1ccc(CN(Cc2ccco2)C(=O)c2cc(-c3ccc(Cl)cc3)on2)cc1	·	·	-5	-11%[46.1 µM]	23%[46.1 µM]	·
Cc1ccc(S(=O)(=O)N2CCN(C(=O)CCc3c[nH]c4ccccc34)CC2)cc1	-9%	?	-16	·	·	?
O=C(CSc1nnc(CNC(=O)c2ccco2)o1)Nc1cccc(Cl)c1	10%	5.9µM*	-35	·	·	15%
COc1cc(Cl)ccc1NC(=S)N(CCCN1CCOCC1)Cc1cn(C)c2ccccc12	?	-12%	-92*	?	?	?
O=C(CN1CCOCC1)Nc1cccc(C(=O)Nc2cccc(C(F)(F)F)c2)c1	-18%	0%	20	-4%	?	?
O=C(O)c1ccc(CN2C[C@@H](CO)O[C@@H](n3cnc4c(NCc5ccc(F)cc5)ncnc43)C2)cc1	·	·	-25	·	·	·
Cc1ccc(Cn2cc(S(=O)(=O)c3ccc(C(C)C)cc3)c(=O)c3cc4c(cc32)OCO4)cc1	-2%	3.3µM*	-27	5%	0%	9.3µM*
COc1ccccc1-c1oc2ccccc2c1-c1ccc2cc[nH]c2c1	11µM*	?	13	·	·	2.1µM*
Fc1cccc(CN(C2=NCCN2)c2c(Cl)cccc2Cl)c1	?	3%	-63*	·	·	12µM*
C/C(=N/Nc1nc(C)cc(-c2ccccc2)n1)c1ccco1	?	·	42	?	0%[46.1 µM]	-27%
Cc1cc(-c2nnc3sc(C4CCCCC4)nn23)n[nH]1	15%	?	-25	-19%	-22%	·
COCCCNCCCCOc1cccc(Br)c1	?	?	-11	0%	?	2%

Compound activity: PubChem, National Center for Advancing Translational Sciences (NCATS)
